Experimental data published in PubChem BioAssay (Tox21).
Records with an inconclusive call do not appear. Active and inactive are the calls of the source. Unless noted, the call rests on the fitted dose curve; in most records, active means well fitted curve in the direction sought with a large enough effect in the repeat runs; inconclusive means weak or mixed curves; inactive means no such curve, though single readings can be large; an effect the other way counts as inactive or inconclusive.

Experiments:
[1] = qHTS assay to identify small molecule HDAC inhibitors (AID 1259364);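 further: wild-type HCT-116 cells with endogenous class I/II HDAC activity; top concentration of the series differs between compounds; nearly all actives have a fitted effect of over 45% in size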
Procedure, shortened: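 Read-out: luminescence of HDAC-Glo I/II reagent, 30 min RT, reflecting class I/II deacetylase activity in whole HCT-116 cells pre-exposed 2 h to DMSO-dissolved compounds.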

[2] = qHTS assay to identify small molecule HDAC inhibitors - cell viability counter screen (AID 1259365); further: series mostly up to about 92 µM; nearly all actives have a fitted effect of over 50% in size
Procedure, shortened: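 After overnight seeding at 1,500 cells per well, wild-type HCT-116 cultures took up compounds in DMSO for 2hr at 37 C. Viable cell content came from luminescence with CellTiter-Glo.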

[3] = qHTS assay to identify small molecule agonists of the sonic hedgehog signaling (Shh) pathway - cell viability counter screen (AID 1259366); further: nearly all actives have a fitted effect of over 50% in size
Procedure, shortened: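 Same-well cytotoxicity read. Gli1-Luc reporter 3T3 cells; compounds 24hr, 37C/5% CO2; CellTiter-Fluor fluorescence.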

[4] = qHTS assay to identify small molecule antagonists of the sonic hedgehog signaling (Shh) pathway - cell viability counter screen (AID 1259367); further: nearly all actives have a fitted effect of over 55% in size
Procedure, shortened: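 Cells: 3T3 Gli1-Luc, 2,000/well, 4 hr pre-incubation. Compounds in DMSO, then conditioned medium. Incubation 24 hr, 37C, 5% CO2. CellTiter-Fluor at 23 hr, 1 hr, fluorescence.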

[5] = qHTS assay to identify small molecule antagonists of the sonic hedgehog signaling (Shh) pathway (AID 1259369; calls by dose curve; further: nearly all actives have a fitted effect of over 45% in size)
Procedure, shortened: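 For antagonist detection, the reporter line received test compounds together with conditioned medium, incubated 24hr at 37 C, 5% CO2, then luminescence was recorded following 30min room-temperature luciferase reagent incubation.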

[6] = biological target: Estrogen receptor beta (Homo sapiens) (UniProt Q92731); assay: qHTS assay to identify small molecule agonists of the estrogen receptor beta (ER-beta) signaling pathway (AID 1259377; active means well fitted activation curve with a large enough effect in the signal ratio in the repeat runs, not every such curve was filed as active; the % refers to the signal ratio)
Procedure, shortened: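 Read-out: beta-lactamase FRET fluorescence. Cell line: ER-beta-UAS-bla HEK293T in 2% charcoal-stripped FBS. Exposure: 16 hr at 37C. Substrate step: 2 h at room temperature.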

[7] = qHTS assay to identify small molecule agonists of the androgen receptor (AR) signaling pathway in the presence of an antagonist - cell viability counter screen (AID 1259379);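 further: MDA-kb2 human breast cancer cells carrying an MMTV luciferase reporter; series mostly up to about 92 µM; nearly all actives have a fitted effect of over 25% in size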
Procedure, shortened: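 Seed MDA-kb2 at 3,000 cells/well; incubate 5 hr, 37C, 0% CO2. Add nilutamide to 3.0uM final, then pin compounds at 15 concentrations. Incubate 16 hr. Add CellTiter-Fluor at 15 hr, read fluorescence after 1 hr.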

[8] = qHTS assay to identify small molecule agonists of the estrogen receptor beta (ER-beta) signaling pathway - cell viability counter screen (AID 1259380); further: nearly all actives have a fitted effect of over 30% in size
Procedure, shortened: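 CellTiter-Glo read, 30 min RT, same wells as bla assay; cells ER-beta-UAS-bla HEK293T; 16 hr compound, 37C; medium 2% charcoal-stripped FBS.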

[9] = qHTS assay to identify small molecule agonists of the sonic hedgehog signaling (Shh) pathway (AID 1259368; calls by dose curve;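 further: NIH/3T3-derived 3T3Gli1-Luc cells carrying a stable Gli1-driven firefly luciferase reporter; series mostly up to about 92 µM; nearly all actives have a fitted effect of over 15% in size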)
Procedure, shortened: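 A Gli1 transcriptional response element controlled firefly luciferase in 3T3Gli1-Luc cells. Compounds and a positive control were added 4 hr after plating, and cells were incubated a further 24 hr at 37 C before luminescence detection.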

[10] = biological target: Estrogen receptor beta (Homo sapiens) (UniProt Q92731); assay: qHTS assay to identify small molecule antagonists of the estrogen receptor beta (ER-beta) signaling pathway (AID 1259378; active means well fitted inhibition curve with a large enough effect in the signal ratio in the repeat runs, not every such curve was filed as active; the % refers to the signal ratio)
Procedure, shortened: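 Antagonist mode: compounds added to beta-lactamase reporter HEK293T ER-beta-UAS cells stimulated with E2 (1nM final), 16 hr at 37C. LiveBLAzer B/G FRET substrate, 2 hours room temperature, fluorescence read-out.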
On the % scale 0 is the no-effect control and ±100 the full control effect.

Estrogen receptor beta (Homo sapiens), sequence (Q92731 whole entry, looked up): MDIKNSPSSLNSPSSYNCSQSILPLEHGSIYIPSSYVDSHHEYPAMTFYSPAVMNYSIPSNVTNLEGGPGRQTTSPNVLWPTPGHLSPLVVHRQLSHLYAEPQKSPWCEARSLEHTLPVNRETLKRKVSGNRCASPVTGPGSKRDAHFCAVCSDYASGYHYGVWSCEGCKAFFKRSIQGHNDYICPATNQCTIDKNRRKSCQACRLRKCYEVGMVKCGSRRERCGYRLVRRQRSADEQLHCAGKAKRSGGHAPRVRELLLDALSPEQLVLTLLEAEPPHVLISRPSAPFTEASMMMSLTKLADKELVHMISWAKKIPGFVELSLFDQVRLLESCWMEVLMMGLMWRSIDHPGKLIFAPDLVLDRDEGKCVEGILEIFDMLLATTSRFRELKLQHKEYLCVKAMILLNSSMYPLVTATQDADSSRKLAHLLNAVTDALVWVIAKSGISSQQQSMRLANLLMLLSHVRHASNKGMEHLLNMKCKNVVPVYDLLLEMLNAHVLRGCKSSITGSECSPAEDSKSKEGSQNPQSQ

CC(C)NC(=O)c1ccc(C=O)cc1
inactive: Potency [1] | outcome [2] | outcome [3] | outcome [4] | Potency [5] | Potency [6] | outcome [7] | outcome [8]

CCC(C(=O)OCCN1CCOC(c2ccccc2)C1C)c1ccccc1 (configuration not stated)
inactive: Potency [1] | outcome [2] | outcome [3] | outcome [4] | outcome [7] | outcome [8]

C=CCCCC
inactive: Potency [1] | outcome [2] | outcome [3] | outcome [4] | outcome [9] | outcome [7] | outcome [8]

OC[C@H]1O[C@@H](O[C@@H]2[C@@H](CO)O[C@](O)(CO)[C@H]2O)[C@H](O)[C@@H](O)[C@H]1O
inactive: Potency [1] | outcome [2] | outcome [4] | Potency [5] | outcome [7] | outcome [8]

CC1CC(=O)CC(C)(C)C1 (configuration not stated)
inactive: Potency [1] | outcome [2] | outcome [4] | outcome [9] | Potency [5] | outcome [7]

Cc1ccnc(N)c1
inactive: Potency [1] | outcome [2] | outcome [4] | outcome [9] | Potency [5] | Potency [6] | Potency [10] | outcome [7]

CCC(=O)CC
inactive: Potency [1] | outcome [2] | outcome [4] | Potency [5] | outcome [7] | outcome [8]

Cc1c(N)cccc1Cl
inactive: Potency [1] | outcome [2] | outcome [4] | Potency [6] | Potency [10] | outcome [7] | outcome [8]

CC1OCCC1=O (configuration not stated)
inactive: Potency [1] | outcome [2] | outcome [4] | Potency [5] | Potency [10] | outcome [7] | outcome [8]

Cc1ccccc1C(N)=O
inactive: Potency [1] | outcome [2] | outcome [4] | outcome [9] | Potency [5] | Potency [6] | Potency [10] | outcome [7] | outcome [8]

CCCSSCCC
inactive: outcome [2] | outcome [3] | outcome [4] | outcome [9] | Potency [5] | Potency [6] | Potency [10] | outcome [7] | outcome [8]

CC1(C)CC(OC(=O)CCCCCCCCC(=O)OC2CC(C)(C)NC(C)(C)C2)CC(C)(C)N1
inactive: activity change, negative = inhibition [1] 6.2% [at 19 µM] | activity change, negative = cytotoxicity [2] -7.5% [at 19 µM] | viability change, negative = cytotoxic [4] -5.84% [at 19 µM] | activity change [9] 0.253% [at 18.9 µM] | activity change, negative = inhibition [5] -29.1% [at 19 µM] | activation [6] -4.04% [at 19 µM] | activity change, negative = cytotoxicity [7] 0.897% [at 19 µM]

COc1nc(N)nc2nc[nH]c12
inactive: outcome [2] | outcome [3] | outcome [4] | outcome [9] | Potency [5] | Potency [6] | Potency [10] | outcome [7] | outcome [8]

C=C(C)[C@@H]1CC=C(C)C(=O)C1
inactive: Potency [1] | outcome [2] | outcome [4] | outcome [9] | Potency [5] | Potency [6] | Potency [10] | outcome [7] | outcome [8]

CN1CCOC(c2ccccc2)c2ccccc2C1 (configuration not stated)
inactive: Potency [1] | outcome [2] | outcome [4] | outcome [9] | Potency [5] | Potency [6] | Potency [10] | outcome [7] | outcome [8]

CC1=NN(c2ccc(S(=O)(=O)O)cc2)C(=O)C1
inactive: Potency [1] | outcome [2] | outcome [4] | outcome [9] | Potency [5] | outcome [7] | outcome [8]

CN(C)CCCCl
inactive: Potency [1] | outcome [2] | outcome [4] | outcome [9] | Potency [5] | outcome [7] | outcome [8]

C=CCN1C[C@H](C(=O)N(CCCN(C)C)C(=O)NCC)C[C@@H]2c3cccc4[nH]cc(c34)C[C@H]21
inactive: Potency [1] | outcome [2] | outcome [4] | outcome [9] | Potency [5] | Potency [6] | outcome [8]

O=C(O)CONC(=O)c1ccccc1
inactive: Potency [1] | outcome [2] | outcome [4] | outcome [7] | outcome [8]

OC1OCCOC1O (configuration not stated)
inactive: Potency [1] | outcome [3] | outcome [4] | Potency [5] | outcome [7] | outcome [8]

c1ccc2cnccc2c1
inactive: Potency [1] | outcome [2] | outcome [4] | outcome [9] | Potency [5] | outcome [7] | outcome [8]

CN(C)CC/C=C1/c2ccccc2COc2ccc(CC(=O)O)cc21
inactive: Potency [1] | outcome [2] | outcome [3] | outcome [9] | Potency [10] | outcome [7]

C=CC/C=C/C
inactive: Potency [1] | outcome [2] | outcome [4] | Potency [5] | outcome [7] | outcome [8]

N#CCC(=O)NN
inactive: Potency [1] | outcome [2] | outcome [4] | outcome [9] | Potency [5] | outcome [7] | outcome [8]

O=C[O][Al]([O]C=O)[O]C=O
inactive: Potency [1] | outcome [2] | outcome [4] | outcome [9] | Potency [5] | outcome [7]
